Measured values published in PubChem BioAssay.
The source made the active and inactive calls.

Key:
[1] = compound effects on differentiated 3T3-L1 adipocyte viability – cell-based, 3T3-L1 adipocytes, calcein-AM fluorescence, 48 h, basal, profiling panel (AID 1163); details: 3T3-L1 adipocytes viability, higher = more signal
[2] = compound effects on hepatocellular carcinoma cell viability – HepG2, calcein-AM fluorescence, 48 h, basal, profiling panel (AID 1164); details: higher = more signal
[3] = compound effects on multiple myeloma cell viability – MM1S, calcein-AM fluorescence, 48 h, basal, profiling panel (AID 1165); details: higher = more signal;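 also: viability of MM1S multiple myeloma cells under basal unstimulated conditions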
[4] = calcein-AM signal in unstimulated myeloma cells – cell-based, calcein-AM fluorescence, 48 h, PK04 Diversity Set, profiling panel (AID 1166); details: RPMI8226 myeloma viability, higher = more signal;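 also: cells grown under basal conditions without added stimulus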
[5] = JC-1 mitochondrial signal, unstimulated HepG2 cells – cell-based, JC-1 fluorescence, 24 h, 100 nL compound, profiling panel (AID 1167); details: HepG2 mitochondrial potential, higher = more signal
[6] = JC-1 mitochondrial signal, unstimulated adipocytes – cell-based, JC-1 fluorescence, 3T3-L1 adipocytes, 24 h, 100 nL compound, profiling panel (AID 1168); details: JC-1 mitochondrial fluorescence, higher = more signal, called active from +8 up or from −8 down
[7] = JC-1 mitochondrial signal, unstimulated myeloma cells – cell-based, JC-1 fluorescence, RPMI8226, 24 h, 100 nL compound, profiling panel (AID 1169); details: JC-1 mitochondrial potential fluorescence, higher = more signal
[8] = JC-1 mitochondrial signal, unstimulated MM1S myeloma – cell-based, JC-1 fluorescence, 24 h, 100 nL compound, profiling panel (AID 1170); details: MM1S mitochondrial potential, higher = more signal
[9] = resazurin metabolic signal in A549 cells – cell-based, resazurin fluorescence, 24 h, PK04 Diversity Set, profiling panel (AID 1171); details: A549 viability, higher = more signal, called active from +8 up or from −8 down
[10] = resazurin metabolic signal in HepG2 cells – cell-based, resazurin fluorescence, 24 h, PK04 Diversity Set, profiling panel (AID 1172); details: HepG2 viability, higher = more signal
[11] = budding yeast growth changes without added modifier – OD600, strain BY4716, 24 h, basal condition, primary screen (AID 1173); details: S. cerevisiae BY4716 growth, OD600, 24 h; higher = more signal, called active from +8 up or from −8 down
[12] = viability profiling in MM1S myeloma cells – cell-based, resazurin fluorescence, basal, 24 h, PK04 Diversity Set, profiling panel (AID 1174); details: higher = more signal, called active from +8 up or from −8 down
[13] = target: Dihydroorotate dehydrogenase (quinone), mitochondrial (Plasmodium falciparum (isolate 3D7)) (UniProt Q08210); test: inhibition of P. falciparum DHODH – biochemical, C-terminal His tag, absorbance 600 nm, primary screen (AID 1175); details: PfDHODH enzyme, DCIP absorbance 600 nm; higher = more signal, called active from +8 up or from −8 down;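 also: recombinant parasite enzyme with a five histidine tag at its C terminus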
Sequence of Dihydroorotate dehydrogenase (quinone), mitochondrial (Plasmodium falciparum (isolate 3D7)) (Q08210 whole entry, looked up): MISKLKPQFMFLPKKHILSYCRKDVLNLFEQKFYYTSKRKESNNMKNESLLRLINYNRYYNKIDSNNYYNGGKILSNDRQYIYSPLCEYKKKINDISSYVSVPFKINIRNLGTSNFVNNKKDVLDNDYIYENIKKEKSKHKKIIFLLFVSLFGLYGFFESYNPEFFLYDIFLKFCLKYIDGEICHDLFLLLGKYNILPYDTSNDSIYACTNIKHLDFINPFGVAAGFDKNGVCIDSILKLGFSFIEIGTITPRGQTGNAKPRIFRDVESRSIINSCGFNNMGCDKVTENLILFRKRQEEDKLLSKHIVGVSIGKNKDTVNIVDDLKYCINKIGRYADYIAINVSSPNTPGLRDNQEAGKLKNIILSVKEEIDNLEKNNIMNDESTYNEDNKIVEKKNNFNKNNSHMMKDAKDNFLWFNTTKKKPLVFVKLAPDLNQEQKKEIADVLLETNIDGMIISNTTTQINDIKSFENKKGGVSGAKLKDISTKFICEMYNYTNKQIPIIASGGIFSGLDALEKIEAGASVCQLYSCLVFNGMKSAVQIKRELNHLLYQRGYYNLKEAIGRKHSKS

[14] = growth modulation of vineyard yeast isolate – strain RM11-1a, OD600, basal, 24 h, primary screen (AID 1177);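 also: cultures grown under basal conditions with no added stressor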; details: S. cerevisiae RM11-1a growth, OD600, 24 h; higher = more signal, called active from +8 up or from −8 down
[15] = growth of efflux-deficient E. coli DRC39 – strain DRC39, OD650, 24 h, E. coli filamentation inducers, primary screen (AID 1178);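 also: growth measured as culture turbidity by optical density at 650 nm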; details: E. coli DRC39 acrAB, higher = more signal, called active from +8 up or from −8 down
[16] = growth of efflux-deficient E. coli DRC39 – strain DRC39, OD650, 48 h, E. coli filamentation inducers, primary screen (AID 1179);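 also: screen aims at cell division blockers that make cells filament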; details: E. coli DRC39 delta-acrAB growth, higher = more signal, called active from +8 up or from −8 down
[17] = viability profiling in RPMI8226 myeloma cells – cell-based, resazurin fluorescence, basal, 24 h, PK04 Diversity Set, profiling panel (AID 1180); details: higher = more signal;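 also: RPMI8826 multiple myeloma cell line at 5000 cells per well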
[18] = target: E3 ubiquitin-protein ligase XIAP (Homo sapiens) (UniProt P98170); test: small molecules binding XIAP protein – biophysical, small-molecule microarray, fluorescence 635 nm, primary screen (AID 1181); details: higher = more signal;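 also: score merges 667 nm emission and signal to noise over triplicate slides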
Sequence of E3 ubiquitin-protein ligase XIAP (Homo sapiens) (P98170 whole entry, looked up, the tested form may be a part): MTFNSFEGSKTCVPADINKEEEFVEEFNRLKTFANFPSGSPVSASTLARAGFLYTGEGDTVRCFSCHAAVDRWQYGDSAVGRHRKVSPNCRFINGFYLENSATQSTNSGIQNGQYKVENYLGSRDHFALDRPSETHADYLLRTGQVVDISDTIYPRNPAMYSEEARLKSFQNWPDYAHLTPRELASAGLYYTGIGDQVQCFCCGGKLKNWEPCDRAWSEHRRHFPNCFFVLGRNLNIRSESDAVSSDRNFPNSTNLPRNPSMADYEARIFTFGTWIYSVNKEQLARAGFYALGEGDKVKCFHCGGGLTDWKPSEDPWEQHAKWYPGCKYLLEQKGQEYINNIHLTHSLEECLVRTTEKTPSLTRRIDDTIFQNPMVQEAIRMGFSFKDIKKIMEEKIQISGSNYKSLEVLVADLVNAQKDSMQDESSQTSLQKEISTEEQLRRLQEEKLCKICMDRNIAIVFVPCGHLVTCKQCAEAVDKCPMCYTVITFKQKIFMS

[19] = system: XIP peptide (Xip251-270) binding; test: XIP fragment 251-270 binding compounds – biochemical, small-molecule microarray, fluorescence 635/667 nm, 0.1 µg/mL protein, primary screen (AID 1182); details: fluorescent protein binding, 635 nm, higher = more signal, called active from +8 up or from −8 down
[20] = system: XIP peptide (Xip251-270); test: compounds binding XIP fragment 251-270 – biochemical, small-molecule microarray, fluorescence 635/667 nm, 0.5 µg/mL protein, primary screen (AID 1183); details: fluorescence 635 nm, higher = more signal

| Compound | z-score [1] | z-score [2] | z-score [3] | z-score [4] | z-score [5] | z-score [6] | z-score [7] | z-score [8] | z-score [9] | z-score [10] | z-score [11] | z-score [12] | composite z-score [13] | z-score [14] | z-score [15] | z-score [16] | z-score [17] | composite z-score [18] | composite z-score [19] | composite z-score [20] |
| --- | --- | --- | --- | --- | --- | --- | --- | --- | --- | --- | --- | --- | --- | --- | --- | --- | --- | --- | --- | --- |
| COc1ccc([Si](C)(C)[C@H]2[C@H](CCO)O[C@@]3(C(=O)N(Cc4ccc(N5C(=O)c6cccc7cccc5c67)cc4)c4ccccc43)[C@@H]2C)cc1 | 2.06 | -2.91 | -1.23 | -3.75 | 0.00974 | 1.68 (inactive) | -1.07 | -1.6 | -2.51 (inactive) | -1.26 | -0.433 (inactive) | -2.4 (inactive) | -0.344 (inactive) | 2.48 (inactive) | 2.3 (inactive) | 1.4 (inactive) | -4.55 | 0.0223 | 0.529 (inactive) | 0.623 |
| CO[C@H]1O[C@H](CO)[C@@H](OC(=O)CCc2ccccc2)[C@@H]2OC(=O)[C@H](Cc3ccccc3)C/C=C/C[C@@H](Cc3ccccc3)C(=O)O[C@@H]12 | 0.234 | 0.62 | -0.0096 | 0.212 | 0.443 | 0.886 (inactive) | 0.12 | 0.119 | 1.43 (inactive) | 1.02 | -2.53 (inactive) | 0.832 (inactive) | -15.6 (active) | -0.103 (inactive) | 1.19 (inactive) | 0.754 (inactive) | 0.884 | -0.039 | 1.2 (inactive) | -0.0342 |
| CCOC(=O)C[C@H]1[C@H](OC(=O)c2ccc(-c3ccccc3)cc2)[C@@H](NC(=O)c2ccccc2)c2cc(OCCCO)ccc2N1C(=O)c1ccccc1 | 1.54 | -0.159 | 1.11 | -0.132 | 3.28 | 0.318 (inactive) | 0.709 | 1.38 | -0.325 (inactive) | 0.643 | -1.34 (inactive) | 1.83 (inactive) | 0.594 (inactive) | -1.37 (inactive) | 1.76 (inactive) | 1 (inactive) | 0.815 | -0.0351 | 0.358 (inactive) | -0.206 |
| C=CCC(OC(C)=O)[C@@H]1[C@@H](N(Cc2cccc3ccccc23)C(=O)c2cccc3ccccc23)c2cc(OCCCO)ccc2N1C(=O)Cc1ccc(OC)cc1 (stereo not given in full) | 2.56 | 0.486 | 1.7 | -1.28 | 3.07 | 0.451 (inactive) | 0.402 | 0.779 | -0.245 (inactive) | 0.147 | -3 (inactive) | 1.09 (inactive) | 0.848 (inactive) | -1.48 (inactive) | 1.35 (inactive) | 0.717 (inactive) | 0.301 | 0.108 | 0.936 (inactive) | -0.314 |
| C=CCN1C(=O)[C@@]2(O[C@@H](CCn3cc(CCO)nn3)[C@H]([Si](C)(C)c3ccc(OC)cc3)[C@H]2C)c2cc(NC(=O)c3ccc(OC)cc3)ccc21 | 1.2 | -0.408 | -2.91 | -3.3 | 0.978 | 0.659 (inactive) | -0.925 | 0.212 | -1.27 (inactive) | -0.322 | -4.11 (inactive) | -1.55 (inactive) | -0.118 (inactive) | 0.901 (inactive) | 1.55 (inactive) | 1 (inactive) | -1.51 | -0.168 | -0.025 (inactive) | 0.442 |
| C[N+](C)(C)CCCC[C@@H]1NC(=O)[C@@H]2C[C@H](C(=O)NCCCCCNC(=O)CS)[C@H](c3ccc(O)cc3)N2C1=O | 1.09 | -0.792 | -0.982 | 0.027 | 2 | 0.385 (inactive) | 0.289 | -0.336 | 1.09 (inactive) | -0.122 | -1.15 (inactive) | 0.941 (inactive) | -1.15 (inactive) | -1.36 (inactive) | 0.513 (inactive) | 0.355 (inactive) | 1.55 | 0.0471 | 0.609 (inactive) | 0.184 |
| NC(=O)N1C(=O)C2C(C1=O)C1C=C(c3ccc(CO)cc3)C2C(C2CC2)N1Cc1cc2c(cc1Br)OCO2 (stereo not given) | 1.32 | -0.282 | -0.767 | -1.11 | 1.26 | 1.44 (inactive) | -0.3 | 0.463 | 0.761 (inactive) | 0.627 | -3.17 (inactive) | 0.814 (inactive) | -0.692 (inactive) | -1.02 (inactive) | 1.36 (inactive) | 0.422 (inactive) | 0.298 | -0.143 | 1.06 (inactive) | -0.673 |
| COC(=O)C1=CC(c2ccc(CO)cc2)=CC(c2cccs2)N(C)C=C1C(=O)OC (stereo not given) | 2.32 | -0.0015 | -0.517 | -0.257 | 0.636 | 0.375 (inactive) | -0.327 | 0.12 | 0.446 (inactive) | -0.419 | -2.16 (inactive) | 0.173 (inactive) | -1.75 (inactive) | -0.688 (inactive) | 1.05 (inactive) | 0.542 (inactive) | 1.05 | 0.0049 | 1.84 (inactive) | 0.302 |
| C=CC[C@]1(C(=O)N(C)C)N=C(c2ccc(OCCCO)cc2)O[C@H]1c1ccccc1CN=[N+]=[N-] | 0.988 | 1.18 | -1.17 | -0.862 | 2.11 | 0.0328 (inactive) | -0.942 | -0.587 | 1.26 (inactive) | 0.481 | -1.26 (inactive) | 0.838 (inactive) | -0.0916 (inactive) | -0.197 (inactive) | 1.53 (inactive) | 0.442 (inactive) | 0.747 | 0.0471 | 0.137 (inactive) | 0.53 |
